This is a sample that favours compounds with a hit; in the whole collection about 3.1% have one here.
esBAF inh = SWI/SNF esBAF complex inhibition; mouse ES cells, Bmi1-luciferase knock-in reporter, 24 h; 100% = twice the neutral-well signal; reporter increase, % at 12.5 µM; 350,000 compounds, 2% hits; AID 602393; in the data active = activation above about 40%; inconclusive = no clear call, values can overlap the other calls;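 note: 0% = median of the plate's neutral control wells and 100% = double that signal; a rise in the Bmi1 reporter signal indicates esBAF inhibition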
C2C12 statin = suppression of simvastatin myotoxicity; 330,000 compounds, 0.78% hits; C2C12 myotubes + simvastatin, ATP luminescence, 48 h; scaled: DMSO 0, geranylgeraniol control 100; rescue of ATP level, % at 7.49 µM;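 active = mean ATP rescue above about 67%, or every replicate alone reaching that limit, limit read from the data, passing the limit was not always enough; inconclusive = no clear call, values can overlap the other calls; inactive = mean under the limit and some replicate under it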;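 note: myotubes were challenged with 10 µM simvastatin during compound exposure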
Wnt act = activates Wnt/beta-catenin signaling in a reporter cell assay; 300,000 compounds, 1.2% hits; activation, % at 9.35 µM; activator, plate reader; in the data active = activation above about 30%, passing the limit was not always enough; inconclusive = no clear call, values can overlap the other calls;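 note: 0% = neutral control wells and 100% = positive control wells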
MITF act = MITF TRPM1 promoter activation in melanoma cells | SK-MEL-5 TRPM1-promoter luciferase, 24 h; % of positive control, neutral wells = 0 | activation, % at 12.5 µM | 300,000 compounds, 0.75% hits;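 active = mean activation of at least 80% with every replicate also reaching 80%; inconclusive = mean reaches 80% but some replicate falls short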;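 note: 0% = neutral control wells and 100% = parthenolide positive control wells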
Rtt109 Vps75 = C. albicans Rtt109 histone acetyltransferase inhibition; Q5AAJ8; purified Rtt109/Vps75, ThioGlo CoA-SH fluorescence, 4 h; inhibition, % at 34.9 µM; 330,000 compounds, 0.16% hits; AID 540336;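 active = inhibition of at least 50% in every replicate; inconclusive = best replicate reaches 50% inhibition but some replicates fall short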
Target sequence (Q5AAJ8 whole entry, looked up): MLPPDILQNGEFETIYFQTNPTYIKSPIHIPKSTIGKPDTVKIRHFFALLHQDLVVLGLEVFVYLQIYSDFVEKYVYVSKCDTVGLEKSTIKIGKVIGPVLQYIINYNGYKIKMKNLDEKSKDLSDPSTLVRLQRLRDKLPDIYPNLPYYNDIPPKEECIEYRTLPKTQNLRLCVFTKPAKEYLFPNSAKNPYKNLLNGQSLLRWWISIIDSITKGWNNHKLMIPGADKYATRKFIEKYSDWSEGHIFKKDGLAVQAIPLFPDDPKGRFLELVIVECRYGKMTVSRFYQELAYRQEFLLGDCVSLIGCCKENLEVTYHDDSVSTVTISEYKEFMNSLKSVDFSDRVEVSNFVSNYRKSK
Starred values were filed as active, the others as inactive; ? = inconclusive; / = no result given.

SMILES	esBAF inh	C2C12 statin	Wnt act	MITF act	Rtt109 Vps75
Cc1cc(C)cc(NCc2cc(=O)oc3cc(-c4ccccc4)c(O)cc23)c1	/	/	/	-18	0
Cc1ccc(C(=O)CC(SCC(=O)O)c2ccc([N+](=O)[O-])cc2)cc1 (stereo not given)	/	/	90*	14	-50
CCOC(=O)c1c(C)nc(C)c(C(=O)OCC)c1-c1ccccc1	/	/	-2	1	23
Clc1ccccc1CSc1nc2ccncc2[nH]1	?	-12	39*	67	3
Cc1ccccc1S(=O)(=O)N[C@H]1CC[C@H](CCNS(=O)(=O)c2cccc(F)c2)O[C@@H]1CO	3	1	/	/	/
Cc1cccc2c1OCC/C2=N\NC(=O)COc1ccccc1Cl	70*	20	/	95*	1
COc1ccc(NC(=S)Nc2ccc3snnc3c2)cc1	30	-2	4	51	9
O=[N+]([O-])c1ccc(NN=Cc2ccccc2O)nc1	-48	5	-8	3	6
COc1ccc(NC(=O)Nc2ccc3c(c2)C(=O)N([C@H](C)CO)C[C@H](C)[C@@H](CN(C)S(=O)(=O)c2cn(C)cn2)OCCCC[C@@H](C)O3)cc1	3	/	/	/	/
COCCOc1ccc(C(F)(F)F)cc1NC(=O)c1ccc(C(F)(F)F)cc1	/	/	0	-3	4
O=C(/C=C/C(=O)N1CCc2ccccc2C1)N1CCc2ccccc2C1	/	/	0	9	-30
CO[C@@H]1CN(C)C(=O)c2cc(NC(=O)C3CC3)ccc2OC[C@H](C)N(CC2CCCC2)C[C@@H]1C	2	12	/	/	/
Cc1ccc(NC(=O)Nc2cccc(F)c2)nc1	53*	-12	4	/	4
C[C@@H]1CCCCO[C@H](CN(C)S(=O)(=O)c2cccs2)[C@H](C)CN([C@H](C)CO)C(=O)c2cc(NC(=O)Nc3ccccc3)ccc2O1	7	/	/	/	/
CN(C(=O)/C=C/c1ccc2c(c1)OCO2)c1ccccc1	53*	-9	14	11	7
COc1ccccc1C(=O)C1CCCN(C(=O)c2ccc(C(C)=O)s2)C1 (stereo not given)	/	/	1	1	2
CN1CCN(/N=C/c2ccc(Br)cc2)CC1	40	-11	7	95*	-4
CCC(=O)N[C@H]1C=C[C@H](CC(=O)NCc2ccc(OC)cc2)O[C@H]1CO	1	-13	/	/	/
CO[C@@H]1CN(C)C(=O)c2ccc(NS(=O)(=O)CC(F)(F)F)cc2OC[C@@H](C)N(C)C[C@@H]1C	-2	7	/	/	/
O=C(O)/C=C\C(=O)Nc1ccccc1C#Cc1ccccc1	56*	-2	/	25	-4
O=C(NC(=O)c1ccccc1)Nc1ccc(-c2cnco2)cc1	/	/	-3	/	/
CC(=O)c1sc(NCc2ccc(C)cc2)nc1C	53*	-1	19	?	8
Cc1ccc(S(=O)(=O)N(C)C[C@H]2Oc3ccc(N(C)C)cc3CC(=O)N([C@H](C)CO)C[C@@H]2C)cc1	0	10	/	/	/
C[C@@H]1CN([C@@H](C)CO)C(=O)c2cc(NC(=O)C3CC3)ccc2O[C@@H]1CN(C)C(=O)Nc1ccccc1	-3	7	/	/	/
COc1ccc(-c2cc(C(=O)Nc3cc(Cl)ccc3O)no2)cc1	?	-10	14	113*	-1
SMILES	esBAF inh	C2C12 statin	Wnt act	MITF act	Rtt109 Vps75
Cc1nc2ccccc2nc1-c1ccc([N+](=O)[O-])cc1	12	0	-1	5	-14
COc1ccc(C(=O)CC(=O)c2ccccc2O)cc1	39	3	18	58	-6
Fc1cccc(-c2csc(-c3ccno3)n2)c1	/	/	1	7	-2
CC(=O)N1CCN(C(=O)c2ccc(-c3ccccc3Cl)o2)CC1	47*	0	25	65	15
O=C(c1cc(-c2ccccc2)on1)N1CCCCCC1	55*	-1	37*	141*	9
CO[C@H](CN(C)S(=O)(=O)c1cccc(Cl)c1)[C@H](C)CN([C@@H](C)CO)S(=O)(=O)c1cccc(Cl)c1	6	-2	/	/	/
CCN=c1scc(-c2ccco2)n1/N=C/c1ccc(OC)c(O)c1	54*	1	40*	72	-2
CCOc1ccc(-c2nc(CSCC(=O)NCCN3CCOCC3)c(C)o2)cc1	-88	102*	/	2	1
COc1ccc(CN2CCN(C(=O)c3cccs3)CC2)cc1Br	0	157*	-1	5	0
Cc1ccc2cc(CCNC(=O)CCCc3ccccc3)c(=O)[nH]c2c1	3	18	-3	-12	2
Cc1ccc(OCC(O)CN2C(=O)NC(C)(C)C2=O)cc1 (stereo not given)	-1	-2	/	-4	-14
Cc1ccc(S(=O)(=O)N[C@@H]2CC[C@@H](CC(=O)NCc3ccccc3F)O[C@@H]2CO)cc1	3	-3	/	/	/
COc1ccc(-c2ccc3n(c2=O)C[C@@H]2[C@@H](CO)[C@H](C(=O)N4CCCCC4)[C@H]3N2C)cc1	-2	1	/	/	/
COC(=O)Cn1c(C)nc2c(sc3nc(C)cc(C)c32)c1=O	?	-10	/	91*	2
COc1ccc(Cn2c(/C=C/c3ccccc3)nc3ccccc32)cc1	?	-12	84*	87*	-3
CO[C@@H]1CN(C)C(=O)c2cc(NC(=O)NC3CCCCC3)ccc2OC[C@@H](C)NC[C@@H]1C	-6	-2	/	/	/
CCn1c(O)c(N=Nc2ccc3ccccc3n2)c2ccccc21	/	/	-1	116*	3
C[C@@H]1CN([C@@H](C)CO)C(=O)c2cc(-c3ccccc3)cnc2O[C@@H]1CN(C)C(=O)Cc1ccccc1	-3	6	/	/	/
C[C@@H]1CN([C@H](C)CO)C(=O)Cc2cc(NS(=O)(=O)c3ccc(Cl)cc3)ccc2O[C@H]1CN(C)Cc1ccc2c(c1)OCO2	2	84*	/	/	/
O=C(Nc1cccc(Cl)c1)N[C@@H]1CC[C@@H](CCNC(=O)C2CCCC2)O[C@H]1CO	-7	-6	/	/	/
Cc1ccc(CNc2ccc3c(c2)ncn3C)cc1	70*	-2	41*	79	?
CCOC(=O)c1ccc(NC(=O)c2cc3ccccc3o2)cc1	25	-15	/	111*	7
C[C@@H]1CN([C@@H](C)CO)C(=O)c2cccc(NC(=O)Nc3ccccc3)c2O[C@H]1CN(C)Cc1ccc(C(=O)Nc2ccccc2N)cc1	-15	69*	/	/	/
COc1ccc(N2CN=C3SCC(=O)N3C2)cc1	8	106*	17	8	-3
C[C@@H]1CN([C@@H](C)CO)C(=O)c2cc(NS(=O)(=O)c3ccccc3)ccc2O[C@@H]1CN(C)S(=O)(=O)c1cccs1	1	-4	/	/	/
CCCCS(=O)(=O)c1sc2nc(C)cc(C)c2c1N	7	-12	4	-7	55*

Compound activity as filed in PubChem BioAssay.
